A selection: hits, their analogues and other compounds. The true share with any hit is near 17%.
HepG2 viability: counter-screen for TGF-b inhibitors: cytotoxicity in HepG2 cells | Potency, µM (series often up to 46.1 µM), for the others: at the top dose activity change, negative = cytotoxicity, usual class: cytotoxic | actives 0.76% (n = 410,000) | AID 588856 | HepG2 CAGA-GFP viability, ATP luminescence, 18 h
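HepG2 CAGA-GFP cells (1000/well, DMEM with 1% FBS) received compound, then TGF-beta at 500 pg/mL final, and were incubated 18 hours at 37 degrees C. Viability was read by CellTiter-Glo luminescence. Media-only wells were set as complete cell-killing and DMSO as no toxicity.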
HT1080 IDH1KD tx: kills HT-1080 cells with IDH1 knockdown | actives 2% (n = 360,000) | Potency, µM (doses to about 46.1 µM), inactives show at the top dose activity, negative = toxicity, most hits filed as cytotoxic | HT-1080 IDH1 knockdown viability, ATP luminescence, 48 h;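 further: 0% = DMSO wells and -100% = cell-free medium wells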
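Viability of IDH1-knockdown HT-1080 fibrosarcoma cells was assessed by CellTiter-Glo after 48 h at 37 °C with titrated compound; concentration-effect curves were classified by fit quality and response size.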
HT1080NT lethal: kills 2HG-producing HT-1080-NT fibrosarcoma cells | actives 1.6% (n = 360,000) | AID 686970 | HT-1080-NT fibrosarcoma viability, CellTiter-Glo ATP luminescence, 48 h | Potency, µM (doses to about 46.1 µM), for the others: at the top dose activity, negative = less viability, usual class: cytotoxic;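 further: NT is the 2HG producing partner of a matched IDH1 knockdown line; 0% = DMSO-treated cells and -100% = media-only wells without cells; nearly all actives have a fitted effect of over 55% in size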
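Viability of the 2HG-overproducing fibrosarcoma line after 48 hours of compound exposure at 37 degrees C was determined by luminescence with CellTiter-Glo, and concentration-effect curves were then fitted and categorized.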
TGFb SMAD3 inh: inhibitors of TGF-b signaling; HepG2 CAGA-GFP TGF-b/SMAD3 reporter, GFP fluorescence, 18 h; TGF-beta stimulated, 500 pg/mL final; Potency, µM (titrated, usually from 46.1 µM), for inactives: at the highest dose activity, negative = inhibition, usual class: inhibitors; AID 588855; actives 1.2% (n = 410,000); further: on the % scale 0 is the no-effect control and ±100 the full control effect; nearly all actives have a fitted effect of over 65% in size
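HEPG2 CAGA-GFP cells (1000/well, DMEM with 1% FBS) were pre-incubated 2 h at 37 degrees C, given compound by pin tool, then stimulated with TGF-beta at 500 pg/mL final for 18 h before per-cell GFP fluorescence imaging.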
TDP1 cell CPT: growth inhibition of DT40 Tdp1-/-;hTDP1 cells with camptothecin (screen for TDP1 inhibitors); AID 686979; actives 12% (n = 420,000); Potency, µM (titrated, usually from 46.2 µM), for inactives: top-dose activity change, negative = growth inhibition, hits mostly inhibitors; chicken DT40 Tdp1-/-;hTDP1 cells + 20 nM CPT, ATP luminescence, 48 h; further: on the % scale 0 is the no-effect control and ±100 the full control effect; nearly all actives have a fitted effect of over 55% in size
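Chicken DT40 Tdp1-/- cells complemented with human TDP1, 400 cells/well, exposed to compounds plus 20 nM camptothecin for at least 48 h at 37 C; viability read as ATP content by CellTiter-Glo luminescence.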
DT40 TDP1 no CPT: qHTS for Inhibitors of human tyrosyl-DNA phosphodiesterase 1 (TDP1): qHTS in cells in absence of CPT. DT40 Tdp1-/- hTDP1 cells, no CPT, ATP luminescence, 48 h. Potency, µM (highest dose often 46.2 µM), without a hit: at the highest dose activity change, negative = growth inhibition, usual class: inhibitors. actives 15% (n = 420,000); further: on the % scale 0 is the no-effect control and ±100 the full control effect; nearly all actives have a fitted effect of over 55% in size
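Growth kinetics read by CellTiter-Glo luminescence after ≥48 hr at 37 °C. Cells: DT40 Tdp1-/- stably carrying human TDP1, 400 per well, compound exposure in the absence of CPT (DMSO vehicle).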
An asterisk follows results filed as active; ! = not active in a repeat; [ ] = another dose, or the depositor's remark. The call rests on the fitted dose curve; in most records, active means well fitted curve in the direction sought with a large enough effect; inconclusive means small, poorly fitted or top-dose-only effect, or another doubt; inactive means no such curve, though single readings can be large; an effect the other way counts as inactive or inconclusive. Potency means the concentration at half of the fitted maximal effect.

For COc1ccc(C(=O)NCC(c2cccnc2)N2CCc3ccccc3C2)cc1OC (stereo not drawn) the results were HepG2 viability -23%, TGFb SMAD3 inh -17%, TDP1 cell CPT 16µM* and DT40 TDP1 no CPT inconclusive.
COc1ccc(N[C@@H]2CCN3C(=O)c4ccccc4[C@@H]3C[C@H]2O)cc1 was read as HepG2 viability -13%, HT1080 IDH1KD tx 1%, HT1080NT lethal 0%, TGFb SMAD3 inh 1%, TDP1 cell CPT -2% and DT40 TDP1 no CPT -15%.
Screening Cn1c(=O)c2cc(C(=O)NCCCN3CCN(c4ccccc4F)CC3)sc2c2ccccc21 returned HepG2 viability -3%, TGFb SMAD3 inh inconclusive, TDP1 cell CPT 3.7µM* and DT40 TDP1 no CPT 3.7µM*.
CCCCc1cc2ccccc2c(OCCN(C)C)n1 was read as HepG2 viability -64%, HT1080 IDH1KD tx 10%, HT1080NT lethal 5%, TGFb SMAD3 inh -4%, TDP1 cell CPT 9µM*! and DT40 TDP1 no CPT inconclusive.
Screening Cc1ccc([N+](=O)[O-])cc1S(=O)(=O)n1ccnc1C returned HepG2 viability -7%, HT1080 IDH1KD tx -31%, HT1080NT lethal -8%, TGFb SMAD3 inh 0%, TDP1 cell CPT 21µM* and DT40 TDP1 no CPT 18µM*.
`COc1ccc2[nH]c(=O)c(-c3nnn(-c4ccc(F)cc4)n3)cc2c1` gave HepG2 viability -8%, HT1080 IDH1KD tx -1%, HT1080NT lethal 2%, TGFb SMAD3 inh -2%, TDP1 cell CPT 4.6µM* and DT40 TDP1 no CPT 16µM*.
Screening COc1ccccc1CCNC(=O)c1ccc(-c2nc(CSc3ccc(C)cc3)c(C)o2)cc1 returned HepG2 viability -8%, TGFb SMAD3 inh 3%, TDP1 cell CPT 16µM* and DT40 TDP1 no CPT 8.2µM*.
For CCN1CCN(c2ncnc3c2cnn3-c2cc(Cl)ccc2C)CC1 the results were HepG2 viability 0%, TGFb SMAD3 inh 12%, TDP1 cell CPT inconclusive and DT40 TDP1 no CPT inconclusive.
O=c1[nH]nnc2c1ncn2C1OC(CO)C(O)C1O (stereo not drawn) was read as HepG2 viability -20%, HT1080 IDH1KD tx inconclusive, HT1080NT lethal -17%, TGFb SMAD3 inh inconclusive, TDP1 cell CPT inconclusive and DT40 TDP1 no CPT inconclusive.
Screening CC(=O)c1ccc(NC(=O)c2cccc(NC(=O)N3CCSc4ncccc43)c2)cc1 returned HepG2 viability 4%, TGFb SMAD3 inh 7%, TDP1 cell CPT -2% and DT40 TDP1 no CPT -25%.
`CCOc1ccccc1CN1CCC(CO)(CCOc2ccccc2)CC1` gave HepG2 viability 3%, HT1080 IDH1KD tx -25%, HT1080NT lethal -15%, TGFb SMAD3 inh 5%, TDP1 cell CPT 5% and DT40 TDP1 no CPT -2%.
CCN(CC(=O)Nc1ccc2c(c1)OCCO2)C(=O)CC(NC(C)=O)c1ccccc1 (stereo not drawn) was read as HepG2 viability 1%, HT1080 IDH1KD tx 7%, HT1080NT lethal 0%, TGFb SMAD3 inh 0%, TDP1 cell CPT 5% and DT40 TDP1 no CPT 7%.
`COc1ccc(S(=O)(=O)N2CCSC2c2ccc(N)cc2)cc1` (stereo not drawn) gave HepG2 viability -1%, HT1080 IDH1KD tx 0%, HT1080NT lethal -4%, TGFb SMAD3 inh 0%, TDP1 cell CPT -24% and DT40 TDP1 no CPT -19%.
COc1c(C(O)CC(C)C)ccc2c1C(=O)OCc1cc(C)cc(O)c1O2 (stereo not drawn) was read as HepG2 viability -37%, HT1080 IDH1KD tx -15%, HT1080NT lethal -4%, TGFb SMAD3 inh inconclusive, TDP1 cell CPT inconclusive and DT40 TDP1 no CPT 18µM*.
Screening CC(C)c1ccc(C2CC(=O)Nc3cc4c(cc32)OCCO4)cc1 (stereo not drawn) returned HepG2 viability -77%, TGFb SMAD3 inh inconclusive, TDP1 cell CPT inconclusive and DT40 TDP1 no CPT 29µM*.
`CCOc1ccccc1NC(=O)c1c(NCc2ccc(C)o2)sc2c1CCC(C)C2` (stereo not drawn) gave HepG2 viability -13%, TGFb SMAD3 inh 0%, TDP1 cell CPT -11% and DT40 TDP1 no CPT -16%.
O=C(NCCCn1ccnc1)c1cccc(Cl)c1 was read as HepG2 viability -21%, HT1080 IDH1KD tx 13%, HT1080NT lethal 13%, TGFb SMAD3 inh inconclusive, TDP1 cell CPT 25% and DT40 TDP1 no CPT -1%.
`O=C(C1c2ccccc2Oc2ccccc21)N1CCN(c2ccc(Cl)cc2)CC1` gave HepG2 viability -18%, HT1080 IDH1KD tx inconclusive, HT1080NT lethal inconclusive, TGFb SMAD3 inh -8%, TDP1 cell CPT inconclusive and DT40 TDP1 no CPT 15µM*.
For O=C(NCCc1ccc(F)cc1)C(=O)NCC(c1cccs1)S(=O)(=O)c1ccccc1 (stereo not drawn) the results were HepG2 viability 0%, TGFb SMAD3 inh -14%, TDP1 cell CPT inconclusive and DT40 TDP1 no CPT inconclusive.
`Cc1ccc(C(C)C)c(OCCNCCc2ccccc2)c1` gave HepG2 viability -106%, HT1080 IDH1KD tx -5%, HT1080NT lethal 0%, TGFb SMAD3 inh inconclusive, TDP1 cell CPT inconclusive and DT40 TDP1 no CPT 23µM*.
`COc1ccc(Br)cc1/C=N/NC(=O)CNC(=O)/C=C/c1ccccc1` gave HepG2 viability -25%, HT1080 IDH1KD tx inconclusive, HT1080NT lethal inconclusive, TGFb SMAD3 inh inconclusive, TDP1 cell CPT 16µM* and DT40 TDP1 no CPT 13µM*.
`CC(=O)NCCOc1nc(N(C)C)nc(N2CCOCC2)n1` gave HepG2 viability 0%, HT1080 IDH1KD tx 6%, HT1080NT lethal 6%, TGFb SMAD3 inh 0%, TDP1 cell CPT -1% and DT40 TDP1 no CPT 6%.
`CC(=O)N1CCc2cc(NC(=O)C3(C)CCN3Cc3ccccc3Cl)ccc21` (stereo not drawn) gave HepG2 viability -26%, TGFb SMAD3 inh -6%, TDP1 cell CPT -20% and DT40 TDP1 no CPT inconclusive.
`O=C(NCC1CCCO1)c1cc([N+](=O)[O-])ccc1N1CCC(Cc2ccccc2)CC1` (stereo not drawn) gave HepG2 viability -13%, HT1080 IDH1KD tx -27%, HT1080NT lethal -6%, TGFb SMAD3 inh -18%, TDP1 cell CPT inconclusive and DT40 TDP1 no CPT 23µM*.
COc1ccc(OC)c(NC(=O)Cn2cc(C=O)c3ccccc32)c1 was read as HepG2 viability -30%, HT1080 IDH1KD tx -11%, HT1080NT lethal -19%, TGFb SMAD3 inh 10µM*, TDP1 cell CPT inconclusive and DT40 TDP1 no CPT inconclusive.

Screening results (PubChem)
